From PubChem BioAssay (NCI)
This is part of a sample that, as a whole, favours compounds with a hit. Of some 83,000 tested, about 20% had one in any assay.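 Each cell line was grown in a 96-well plate and treated with one concentration of compound for 48 hours. Values below 10 were considered active.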 Unmarked numbers belong to inactive results. Activity calls are given as the source filed them.

tested on: MDA-MB-468 breast; test: NCI-60 one-dose screen, 48 h (100 = growth as untreated, 0 = no growth, -100 = all killed); conditions: 10 µM unless noted

Structure (SMILES) | growth
CCCCCCCCCCCCCCC(C(=O)OCC)C(=O)OCC | 95.9%
C/C=C/C/C=C/[C@H](C)C[C@H](O)[C@@H]1C[C@@H]2O[C@H]2/C=C/[C@@H]2OC(C)(C)O[C@H]2/C=C/C[C@H](C)CC(=O)O1 | 59.8%
C=C(C)[C@@H]1CCC[C@]2(COS(=O)(=O)c3ccc(C)cc3)CC[C@]3(C)[C@@H](CC[C@@H]4[C@@]5(C)CCCNC(C)(C)[C@@H]5CC[C@]43C)[C@@H]12 | -78.2% (active)
CCCCCCCCCCCC(=O)[O][Sn]([CH2]CCC)([CH2]CCC)[CH2]CCC | -79.4% (active)
COc1ccccc1C(=O)Nc1cccc2c1C(=O)C(=O)C=C2 | 103%
CCN(Cc1ccc(Cl)c(Cl)c1)c1ccc2nc(N)nc(N)c2c1C | -84.2% (active)
O=c1c(/C=C/c2c(O)ccc3ccccc23)nnc2sc(-c3cccc([N+](=O)[O-])c3)nn12 | 40.9%
COc1ccc(-c2cc(-c3cc(OC)ccc3O)[nH]c(=O)c2C#N)cc1 | 59.5%
COC(=O)c1nc(-c2ccccc2)oc1S(=O)(=O)N1CCCC(C)C1 (stereo unspecified) | 29.2%
Cc1ccc(C)c(CCO)c1 | 93.5%
NC(=O)c1cccc(-n2ccc3cc(NC(=O)Nc4ccc(Cl)c(Cl)c4)ccc32)n1 | 60.8%
CCOC(=O)C#Cc1c(CC(=O)OCC)nnn1[C@H]1O[C@@H](CO)[C@@H]2OC(C)(C)O[C@@H]21 | 10.6%
O=C(Nc1cccc(C2=NCCN2)c1)c1ccc(N=Nc2ccc(C(=O)Nc3cccc(C4=NCCN4)c3)cc2)cc1 | 6.96% (active)
CC12CC3CC1C(C(=O)O2)C3C(=O)O (stereo unspecified) | 103%
O=C(c1ccc(F)c(Cl)c1)N1c2ccccc2Sc2ccccc21 | 63.1%
N/C(=N\C(N)=N\c1nc2ccccc2s1)c1cccc(Cl)c1 | 110%
Cc1ccc(-c2cc3nc(C(Cl)Cl)nc(-c4ccc(S(=O)(=O)N(C)C)cc4)n3n2)cc1 | 82%
Nc1nc(N)c2cc(NCc3ccc(Cl)c(Cl)c3)ccc2n1 | -84.7% (active)

Structure (SMILES) | growth
CCN(CC)CCC(C(=O)O)(c1ccccc1)c1ccccc1 | 120%
O=C(/C=C/c1cccc(F)c1)c1cccc(OCCCCOc2cccc(C(=O)/C=C/c3cccc(F)c3)c2)c1 | 87.2%
CCNC(=O)Oc1ccc(/C(=C(/CC)Cc2ccccc2)c2ccc(OCCN3CCCC3)cc2)cc1 | 87.5%
O=c1cc(-c2cccnc2)oc2c1ccc1ccccc12 | 65%
Cc1ccc(/C=C/C(=O)c2ccc(F)cc2)s1 | 42.2%
COc1ccc2c(O)c(/C=C3\N=Nc4ccccc43)oc2c1C[C@@H]1CCNC[C@H]1F | 74.4%
O=C(c1nn(-c2ccc(Cl)cc2)cc1O)n1nc(C(F)(F)F)cc1-c1ccccc1 | 32.8%
Cc1nccc2c3ccc(OCc4cn(-c5ccc(Cl)cc5)nn4)cc3n(CC(C)C)c12 | -1.72% (active)
CC(=O)N1CCN(CCNC(=O)n2cc(-c3ccncc3)c(-c3cc(O)cc(Cl)c3)n2)CC1 | 32.4%
COc1cc(NC(=O)c2cncnc2Nc2ccc3c(ccn3Cc3cccc(F)c3)c2)cc(OC)c1 | 42.8%
C#CCN(CCCOc1ccc(Cl)cc1Cl)CCCSC(=O)CCCCCN1/C(=C\C=C2/CCCC(/C=C/C3=[N+](CCCCCC(=O)[O-])c4ccccc4C3(C)C)=C2Cl)C(C)(C)c2ccccc21 | 12.8%
O=C1C=CC(=O)N1c1ccccn1 | 114%
c1ccc2[nH]c(-c3ccc(Nc4nc(N5CCCCC5)nc(N5CCOCC5)n4)cc3)nc2c1 | -3.66% (active)
CC(C)CC1C(=O)N2CCC[C@H]2C2(O)O[C@](NC(=O)C3C=C4c5cccc6[nH]c(Br)c(c56)C[C@H]4N(C)C3)(C(C)C)C(=O)N12 (stereo partly specified) | 20.3%
NN=C(c1ccc(Cl)cc1)c1ccc(Cl)cc1 | 111%
COc1cc2c(c(OC)c1OC)-c1ccc(NCc3ccccc3)c(=O)cc1[C@@H](NC(C)=O)CC2 | 17.3%
COc1cc(C2CC(C3C(=O)N(C)C(=O)N(C)C3=O)=NN2c2cc(Cl)cc(Cl)c2)cc(OC)c1OC (stereo unspecified) | 84.5%
COc1cc2oc(-c3cccc(C(=O)Nc4ccc(C)cc4)c3)cc(=O)c2c(OC)c1OC | 54.5%
